Assay [1] addresses ATP-dependent translocase ABCB1 (Homo sapiens) (UniProt P08183). Nature of the assay: P-glycoprotein substrate transport blockade – cell-based (AID 377; in the data active = fluorescence slope change above about 50%). Conditions: MDR1-expressing cells, fluorescent substrate accumulation slope; stronger effect = higher value; concentration not given here.
Assay [2] in a line: compounds altering circadian rhythm period length – cell-based, LOPAC library, luminescence reporter (AID 2774).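 Also: values are relative to mean of DMSO wells on each plate.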 To be noted: circadian reporter cells, at 7 µM, actives lie on both sides.
The nature of assay [3]: compounds altering viability of human ES cells (AID 493140).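 Also: cells exposed to compounds for four days before counting.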 To be noted: human embryonic stem cell survival screen; stronger effect = higher value.
Assay [4] is described as follows: P. berghei load reduction in hepatocytes – cell-based, HepG2, luciferase luminescence, HepG2 viability, primary screen (AID 624349; in the data active = parasite load remaining mostly below about 12%, no sharp cut-off; inactive = mostly above about 10%;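 also: 100% = mean of DMSO negative control wells on the same plate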). Conditions: P. berghei liver stage in HepG2, luciferase luminescence, concentration not given here; parasite load remaining: stronger effect = lower value; viability: measured here: HepG2 viability without parasites.
Assay [5] is described as follows: viability loss with induced miR-34 in A549 – imaging, A549 dox-inducible miR-34, nuclei and caspase counts, primary screen (AID 1347080;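 active = compounds whose cell count with miR-34 switched on is under 0.7 times the count with it off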). To be noted: A549 miR-34 inducible, Hoechst nuclei count, 48 h.
Assay [6] is described as follows: MELAS cybrid and Rieske KO viability enhancers – cell-based, MELAS cybrids, Rieske KO mouse fibroblasts, CellTiter-Glo, primary screen (AID 1508586;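 active = mean z-score across replicates of 1.96 or higher in either the MELAS or the Rieske mutant cell line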;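 also: z relative to plate mean and SD of compound and empty wells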). To be noted: low glucose. (In ATP-based viability assays light output follows the ATP content of the culture.)
The target in assay [7] is NAD(+) hydrolase SARM1 (Homo sapiens) (UniProt Q6SZW1). As to the kind of experiment: blocking NAD cleavage by SARM1 SAM-TIR – cell lysate, NAD-Glo luminescence (AID 1508614;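 active = compound whose remaining NAD level is above about 45 nM, limit read from the data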;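 also: higher remaining NAD means stronger inhibition of SARM1 NADase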). Conditions: SAM-TIR HEK293T lysate NADase, at 1 µM, stronger effect = higher value.
Sequence of NAD(+) hydrolase SARM1 (Homo sapiens) (Q6SZW1 whole entry, looked up, the tested form may be a part): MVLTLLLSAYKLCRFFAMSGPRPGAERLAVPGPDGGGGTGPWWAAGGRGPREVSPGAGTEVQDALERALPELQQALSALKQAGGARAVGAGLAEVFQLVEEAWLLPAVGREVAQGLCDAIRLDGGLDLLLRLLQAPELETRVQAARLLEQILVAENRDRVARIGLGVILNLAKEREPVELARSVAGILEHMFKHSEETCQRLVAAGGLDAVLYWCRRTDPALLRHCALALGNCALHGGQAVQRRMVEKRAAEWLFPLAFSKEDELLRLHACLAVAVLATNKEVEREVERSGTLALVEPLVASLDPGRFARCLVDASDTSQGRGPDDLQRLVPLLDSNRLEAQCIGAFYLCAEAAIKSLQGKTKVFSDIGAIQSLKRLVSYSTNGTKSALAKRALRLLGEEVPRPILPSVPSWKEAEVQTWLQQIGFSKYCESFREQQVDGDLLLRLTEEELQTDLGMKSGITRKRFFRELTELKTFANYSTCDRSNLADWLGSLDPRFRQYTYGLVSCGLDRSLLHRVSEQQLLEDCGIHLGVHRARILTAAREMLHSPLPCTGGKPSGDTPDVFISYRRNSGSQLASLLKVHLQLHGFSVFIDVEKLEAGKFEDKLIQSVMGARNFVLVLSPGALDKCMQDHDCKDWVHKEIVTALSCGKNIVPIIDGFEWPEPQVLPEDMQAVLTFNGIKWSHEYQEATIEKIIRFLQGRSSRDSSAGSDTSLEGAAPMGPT
Assay [8] deals with Mitogen-activated protein kinase 7 (Homo sapiens) (UniProt Q13164). As to the kind of experiment: Gal4-ERK5 driven luciferase induction – cell-based, HTS, primary screen (AID 1508626;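 active = luciferase signal above three times the same-plate solvent-only control wells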;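 also: luciferase driven by Gal4-ERK5 fusion binding five Gal4 sites before minimal TATA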). Conditions: HeLa Gal4-ERK5 transactivation, 18 h, at 5 µM, stronger effect = higher value.
Sequence of Mitogen-activated protein kinase 7 (Homo sapiens) (Q13164 whole entry, looked up, the tested form may be a part): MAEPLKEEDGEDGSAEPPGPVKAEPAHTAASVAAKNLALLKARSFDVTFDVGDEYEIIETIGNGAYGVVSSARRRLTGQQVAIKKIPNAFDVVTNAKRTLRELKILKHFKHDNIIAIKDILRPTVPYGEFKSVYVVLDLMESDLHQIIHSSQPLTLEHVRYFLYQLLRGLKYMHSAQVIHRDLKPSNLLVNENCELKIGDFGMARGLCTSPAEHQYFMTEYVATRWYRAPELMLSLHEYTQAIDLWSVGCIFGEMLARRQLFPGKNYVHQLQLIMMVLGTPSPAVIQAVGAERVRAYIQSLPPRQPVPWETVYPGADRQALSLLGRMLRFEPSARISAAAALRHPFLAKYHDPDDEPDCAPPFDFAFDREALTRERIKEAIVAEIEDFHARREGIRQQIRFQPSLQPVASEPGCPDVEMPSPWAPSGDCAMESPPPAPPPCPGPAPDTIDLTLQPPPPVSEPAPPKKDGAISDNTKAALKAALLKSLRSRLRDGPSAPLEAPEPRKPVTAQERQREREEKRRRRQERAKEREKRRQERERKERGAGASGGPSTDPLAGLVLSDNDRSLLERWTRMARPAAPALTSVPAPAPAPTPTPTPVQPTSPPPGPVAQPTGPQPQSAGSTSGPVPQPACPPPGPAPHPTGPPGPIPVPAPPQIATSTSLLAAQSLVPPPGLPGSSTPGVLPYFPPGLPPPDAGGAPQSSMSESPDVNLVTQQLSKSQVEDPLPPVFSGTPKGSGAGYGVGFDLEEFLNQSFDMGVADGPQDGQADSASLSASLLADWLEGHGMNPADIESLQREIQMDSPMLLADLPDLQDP
A short description of assay [9]: galactose survival enhancers in mitochondrial complex I cybrids – cell-based, galactose medium, ATP luminescence, primary screen (AID 1645843;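 active = z-score of at least 1.8 in each of two replicates, scored against plate mean and spread of sample wells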;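 also: positive z means more ATP and so rescue of galactose-driven cybrid death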). To be noted: complex I mutant cybrid cells, 72 h, stronger effect = higher value.
The test system of assay [10] is Hepatitis C virus NS3 helicase. Nature of the assay: blockers of NS3h binding to ssDNA – biochemical, fluorescence polarization, LOPAC1280 library, primary screen (AID 687035; in the data active = inhibition above about 37%). To be noted: Purified HCV NS3 helicase, Cy5-dT15 ssDNA binding fluorescence polarization; stronger effect = higher value; concentration not given here. (In general: In fluorescence polarisation assays a small probe gives low polarisation when free and higher when bound to something large.)

The nature of assay [11]: compounds altering Cy5-DNA-NS3h complex signal – biochemical, LOPAC1280, artefact control for HCV NS3 helicase inhibitor project (AID 687037). Conditions: Cy5-DNA-NS3h complex fluorescence interference counterscreen. Background: A counterscreen serves to expose hits that act by an unwanted route or on another target.
Assay [12] is described as follows: blockers of cellular phospholipid synthesis – cell-based, LOPAC library, screen 4, primary screen (AID 1347384). Conditions: animal cells, phospholipid biosynthesis inhibition screen; at 10 µM.
[13] abbreviates: stronger effect = lower value, cell number ratio, induced over uninduced.
Where [14] appears, read: measured here: relative caspase fold change +Dox/-Dox.
Setting [15] is: measured here: total cells with miR-34 induction, stronger effect = lower value.
Setting [16] is: measured here: total cells without miR-34 induction.
Setting [17] is: MELAS cybrid survival, CellTiter-Glo 48 h, stronger effect = higher value.
Setting [18] is: Rieske KO mouse fibroblast survival, CellTiter-Glo 72 h.

Here are results for ten compounds from PubChem BioAssay.

SMILES strings stand for the structures. “And” between values parts separate entries of the source, which are not always exact repeats. Identical values can stand only once. Inconclusive results are not listed. The source made the active and inactive calls. Unless noted, no rule for the calls is given here.

Sequence of ATP-dependent translocase ABCB1 (Homo sapiens) (P08183 whole entry, looked up): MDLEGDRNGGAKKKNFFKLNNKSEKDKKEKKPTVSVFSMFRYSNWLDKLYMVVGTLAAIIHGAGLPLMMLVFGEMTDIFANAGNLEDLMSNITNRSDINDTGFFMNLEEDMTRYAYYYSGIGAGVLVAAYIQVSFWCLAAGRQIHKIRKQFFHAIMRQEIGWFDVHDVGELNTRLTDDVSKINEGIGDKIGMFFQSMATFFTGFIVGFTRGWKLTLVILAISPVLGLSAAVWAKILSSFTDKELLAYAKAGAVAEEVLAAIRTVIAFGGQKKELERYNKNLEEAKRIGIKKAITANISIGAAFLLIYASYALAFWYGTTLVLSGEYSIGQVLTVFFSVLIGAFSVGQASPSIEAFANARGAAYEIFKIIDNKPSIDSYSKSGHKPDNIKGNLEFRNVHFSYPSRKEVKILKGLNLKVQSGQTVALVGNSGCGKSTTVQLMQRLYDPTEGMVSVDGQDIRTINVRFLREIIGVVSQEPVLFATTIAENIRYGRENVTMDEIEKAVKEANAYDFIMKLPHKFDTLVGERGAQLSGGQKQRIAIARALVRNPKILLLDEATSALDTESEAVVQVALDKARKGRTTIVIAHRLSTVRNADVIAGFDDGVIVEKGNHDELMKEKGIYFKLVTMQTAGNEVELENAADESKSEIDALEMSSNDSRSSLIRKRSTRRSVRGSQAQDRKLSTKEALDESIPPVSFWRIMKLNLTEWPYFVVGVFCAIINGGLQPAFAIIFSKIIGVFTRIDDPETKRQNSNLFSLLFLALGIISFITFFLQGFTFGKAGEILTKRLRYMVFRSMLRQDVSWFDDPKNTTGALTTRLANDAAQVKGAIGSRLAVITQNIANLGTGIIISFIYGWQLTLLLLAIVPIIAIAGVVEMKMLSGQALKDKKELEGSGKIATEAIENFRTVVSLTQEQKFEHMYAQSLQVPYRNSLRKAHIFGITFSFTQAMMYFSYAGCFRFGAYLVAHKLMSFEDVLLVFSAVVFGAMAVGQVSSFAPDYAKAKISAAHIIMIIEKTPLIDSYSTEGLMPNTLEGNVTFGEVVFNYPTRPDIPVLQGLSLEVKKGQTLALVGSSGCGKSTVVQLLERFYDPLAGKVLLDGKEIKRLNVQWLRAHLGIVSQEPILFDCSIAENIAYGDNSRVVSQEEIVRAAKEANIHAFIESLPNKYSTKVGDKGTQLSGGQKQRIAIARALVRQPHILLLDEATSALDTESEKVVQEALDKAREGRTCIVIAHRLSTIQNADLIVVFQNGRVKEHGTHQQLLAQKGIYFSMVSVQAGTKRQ

The term viability denotes a read-out of living cells in per cent, often relative to untreated cells. For `CO/N=C(\C(=O)N[C@@H]1C(=O)N2C(C(=O)O)=C(COC(C)=O)CS[C@H]12)c1csc(N)n1` (stereo in doubt), in assay [1], the fluorescence slope change was 81.1% (active). Also, in assay [2], the period change is -0.095 h (inactive). Besides, the survival in assay [3] was 16.2 (inactive). The parasite load remaining in [4] is 35.6% (inactive) and 93.3% (inactive). For the same compound, in assay [4], the viability was 65.7% and 139%. The fold change is 1.01 (inactive) and 0.948 (inactive) in assay [5] (setting [13]); 2.06 and 1.21 in [5] (setting [14]). Further, the cell count in [5] (setting [15]) is 10500 and 9330; in [5] (setting [16]), 10300 and 9840. Moreover, the results for the z-score in assay [6] (setting [17]), in assay [6] (setting [18]) and in assay [9] were 0.18 (inactive), -0.136 and 0.04 (inactive), respectively. Besides, in [7], the remaining NAD is 10 nM (inactive). In addition, in [8], the luciferase signal is 152 AU (inactive).
For the compound `COc1ccc2cc(C(C)C(=O)O)ccc2c1` (stereo not given), the parasite load remaining in assay [4] was 40.8% (inactive). For the same compound, the viability in [4] was 47.4%. Moreover, the fold change in [5] (setting [13]) was 0.873 (inactive) and 1.59 (inactive) and 0.829 (inactive); in assay [5] (setting [14]), 1.19 and 0.614 and 0.98. The cell count in assay [5] (setting [15]) is 8070 and 7920 and 7570; in assay [5] (setting [16]), 9240 and 4980 and 9130. In addition, the z-score in assay [6] (setting [17]) was -0.171 (inactive) and 0.614 (inactive); in assay [6] (setting [18]) it was 0.627 and 0.253; in [9], 0.575 (inactive).
Broadly, the inhibition is the drop in the measured response relative to a control, in per cent. With `NC1CONC1=O` (stereo not given), the period change in assay [2] was -0.095 h (inactive). In addition, in assay [10], the inhibition was -2% (inactive). The fluorescence ratio (interference) in assay [11] was 1 (inactive). In addition, the fold change was 1.01 (inactive) and 0.986 (inactive) in assay [5] (setting [13]); 2.01 and 1.56 in assay [5] (setting [14]). Further, the cell count in assay [5] (setting [15]) was 10700 and 9620; in assay [5] (setting [16]) it was 10600 and 9760. In assay [12], the compound was classed as inactive. For the same compound, in assay [9], the z-score is 0.065 (inactive) and 0.91 (inactive).
For `N[C@@H](Cn1ccc(=O)c(O)c1)C(=O)O`, the parasite load remaining in assay [4] is 61.9% (inactive). Moreover, in assay [4], the viability came to 117%. In addition, in assay [10], the inhibition is -3% (inactive). Besides, in [11], the fluorescence ratio (interference) was 1 (inactive). Besides, the fold change was 1.03 (inactive) and 0.872 (inactive) in assay [5] (setting [13]); 1.54 and 1.46 in assay [5] (setting [14]). Besides, the cell count was 10200 and 9120 in [5] (setting [15]); 9910 and 10400 in assay [5] (setting [16]). Besides, the outcome in assay [12] was inactive. For the same compound, in assay [8], the luciferase signal was 68 AU (inactive). Further, the z-score in assay [9] is 0.455 (inactive).
For `CCCCCC(O)CCCC(=O)O` (stereo not given), the period change in [2] was -0.17 h (inactive). Moreover, the inhibition in assay [10] was -4% (inactive). Besides, in [11], the fluorescence ratio (interference) is 1 (inactive). Besides, the fold change in assay [5] (setting [13]) is 0.96 (inactive) and 0.942 (inactive); in assay [5] (setting [14]), 0.791 and 1.2. Further, the cell count is 9800 and 6140 in [5] (setting [15]); 10200 and 6510 in assay [5] (setting [16]). The result in [12] was inactive. Further, the z-score in assay [9] is 0.165 (inactive).
For the compound `C[C@H]1[C@H](NC(=O)/C(=N\OC(C)(C)C(=O)O)c2csc(N)n2)C(=O)N1S(=O)(=O)O`, the survival in [3] is 21.6 (inactive). In addition, the parasite load remaining in [4] is 29.2% (inactive) and 123% (inactive) and 17.7% (inactive). The viability in assay [4] is 47.3% and 89% and 68%. Further, the fold change was 0.907 (inactive) and 0.865 (inactive) in assay [5] (setting [13]); 1.09 and 1.14 in assay [5] (setting [14]). For the same compound, the cell count in assay [5] (setting [15]) is 8940 and 9450; in [5] (setting [16]) it was 9850 and 10900. For the same compound, the z-score in assay [6] (setting [17]) was 0.296 (inactive) and 0.337 (inactive); in [6] (setting [18]), 0.0689 and -0.343; in assay [9], 0.06 (inactive).
Regarding `CSC(=N)N`, the period change in assay [2] is -0.11 h (inactive). In assay [10], the inhibition is -4% (inactive). Moreover, the fluorescence ratio (interference) in assay [11] is 1 (inactive). In addition, the fold change in assay [5] (setting [13]) is 1 (inactive) and 0.925 (inactive); in assay [5] (setting [14]) it was 1.64 and 1.46. The cell count in [5] (setting [15]) was 10600 and 5770; in assay [5] (setting [16]), 10500 and 6230. The compound was classed as inactive in assay [12]. The z-score in [9] is 0.095 (inactive).
In the case of `CCCCC[C@H](O)/C=C/[C@@H]1[C@@H](C/C=C\CCCC(=O)O)[C@@H](O)C[C@H]1O`, the survival in assay [3] is 95.3 (inactive). Also, the parasite load remaining in assay [4] was 32.1% (inactive). Moreover, the viability in [4] is 102%. Also, the z-score in assay [6] (setting [17]) was -0.59 (inactive); in [6] (setting [18]), -0.344; in assay [9], 0.625 (inactive).
As to `O=C1c2c(O)cc(O)cc2OC(c2ccc(O)c(O)c2)C1O` (stereo not given), in [2], the period change was -0.11 h (inactive). Further, the inhibition in assay [10] was -3% (inactive). For the same compound, the fluorescence ratio (interference) in assay [11] was 1 (inactive). Besides, in assay [12], the call was inactive. Also, the z-score was -0.361 (inactive) in assay [6] (setting [17]); 0.683 in assay [6] (setting [18]); 0.265 (inactive) and -0.07 (inactive) and 0.43 (inactive) in [9].
Regarding `CCN(CC)CCOc1ccc(/C(=C(/Cl)c2ccccc2)c2ccccc2)cc1`, the fluorescence slope change in [1] is 69.8% (active). The survival in assay [3] is 1.25 (inactive). For the same compound, the parasite load remaining in assay [4] is 5.86% (inactive) and 13.7% (inactive) and 1.37% (inactive). In addition, in assay [4], the viability was 83.4% and 76% and 71%. Also, the fold change in assay [5] (setting [13]) is 0.802 (inactive) and 0.892 (inactive); in assay [5] (setting [14]), 1.39 and 1.34. Further, the cell count is 7010 and 7690 in [5] (setting [15]); 8740 and 8620 in [5] (setting [16]). Besides, the z-score is -1.93 (inactive) and -1.91 (inactive) in [6] (setting [17]); -0.316 and -1.39 in [6] (setting [18]); -2.19 (inactive) in [9].
